# Laboratory results: PubChem BioAssay (EPA / NIEHS)
# Results filed as inconclusive are left out. Calls of active or inactive are those of the source. How the source made its calls: active means hit-call score of the fitted dose curve at least 0.9, where 1 is the maximum; inconclusive means response in the unintended direction; inactive means score below 0.9.
# Biological target: Androgen Receptor/SRC-1 Co-activator, AR (gene 367) (UniProt P10275)
# Test: OT_AR_ARSRC1_0480: Odyssey Thera (OT) 8-hour HEK293T Protein-Complementation Assay for Androgen Receptor/SRC-1 Co-activator (AID 2283354);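 further: hits raise the complementation signal above DMSO so AC50 marks enhancers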
# Summary of the method: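 HEK293T cells stably expressing AR and SRC-1 fused to Venus YFP fragments, imaged 8 h after dosing. Complementation fluorescence scored as nuclear/cytoplasmic ratio at 488 nm in at least 400 cells per image; gain fitted versus DMSO.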
# Chain of Androgen Receptor/SRC-1 Co-activator, AR (gene 367) (P10275 whole entry, looked up): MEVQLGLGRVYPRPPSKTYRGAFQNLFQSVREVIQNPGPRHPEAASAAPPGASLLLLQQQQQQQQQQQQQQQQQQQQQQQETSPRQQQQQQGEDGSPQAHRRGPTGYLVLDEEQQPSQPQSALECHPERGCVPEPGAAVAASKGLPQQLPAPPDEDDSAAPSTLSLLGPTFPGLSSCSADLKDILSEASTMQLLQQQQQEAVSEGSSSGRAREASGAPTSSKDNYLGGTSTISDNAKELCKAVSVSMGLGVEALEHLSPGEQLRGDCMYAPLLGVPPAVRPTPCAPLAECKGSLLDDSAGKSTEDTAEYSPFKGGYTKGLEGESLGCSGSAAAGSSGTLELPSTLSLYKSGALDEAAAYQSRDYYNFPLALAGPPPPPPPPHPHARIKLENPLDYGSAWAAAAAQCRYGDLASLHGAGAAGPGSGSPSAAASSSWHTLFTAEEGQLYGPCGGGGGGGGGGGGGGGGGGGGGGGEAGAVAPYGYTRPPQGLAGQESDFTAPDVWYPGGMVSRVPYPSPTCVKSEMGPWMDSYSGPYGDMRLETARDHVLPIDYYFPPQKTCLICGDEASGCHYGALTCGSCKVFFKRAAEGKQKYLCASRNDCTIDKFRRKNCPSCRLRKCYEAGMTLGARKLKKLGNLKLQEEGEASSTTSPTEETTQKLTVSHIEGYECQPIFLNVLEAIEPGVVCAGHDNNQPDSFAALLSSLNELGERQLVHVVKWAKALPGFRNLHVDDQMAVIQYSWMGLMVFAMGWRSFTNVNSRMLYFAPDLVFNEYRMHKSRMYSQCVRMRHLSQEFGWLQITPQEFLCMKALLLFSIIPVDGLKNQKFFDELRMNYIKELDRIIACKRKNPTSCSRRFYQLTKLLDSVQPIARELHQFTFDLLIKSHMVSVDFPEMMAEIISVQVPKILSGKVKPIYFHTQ
SMILES,AC50,outcome
Oc1ccc(-c2ccccc2)c(Cl)c1,31.5 µM (active),–
CC(=O)OC1CCCCC1C(C)(C)C (stereo not given),–,inactive
CN(C)Cc1cc(CN(C)C)c(O)c(CN(C)C)c1,–,inactive
C=C1C[C@H]2[C@@H]3C=C(C)C4=CC(=O)CC[C@]4(C)[C@H]3CC[C@]2(C)[C@@]1(OC(C)=O)C(C)=O,5.8 µM (active),–

# Biological target: Estrogen receptor (Homo sapiens) + Estrogen receptor beta (Homo sapiens) (UniProt P03372+Q92731)
# Sequence (P03372 whole entry, looked up, the tested form may be a part): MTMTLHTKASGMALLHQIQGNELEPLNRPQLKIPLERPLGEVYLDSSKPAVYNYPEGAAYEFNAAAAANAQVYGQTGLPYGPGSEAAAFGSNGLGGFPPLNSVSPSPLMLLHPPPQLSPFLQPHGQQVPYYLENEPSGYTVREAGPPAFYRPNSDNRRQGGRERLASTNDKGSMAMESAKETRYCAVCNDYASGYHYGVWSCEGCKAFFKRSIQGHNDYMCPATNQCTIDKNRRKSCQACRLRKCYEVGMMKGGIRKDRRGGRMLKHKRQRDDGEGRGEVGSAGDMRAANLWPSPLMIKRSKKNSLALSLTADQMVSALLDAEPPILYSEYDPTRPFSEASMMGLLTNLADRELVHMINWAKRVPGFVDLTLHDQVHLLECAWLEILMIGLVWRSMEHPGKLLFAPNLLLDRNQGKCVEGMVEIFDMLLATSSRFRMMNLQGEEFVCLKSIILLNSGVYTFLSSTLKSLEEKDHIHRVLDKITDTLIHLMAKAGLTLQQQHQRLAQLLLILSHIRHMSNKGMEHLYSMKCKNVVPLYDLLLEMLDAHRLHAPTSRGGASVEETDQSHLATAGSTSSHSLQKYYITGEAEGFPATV
# Sequence (Q92731 whole entry, looked up, the tested form may be a part): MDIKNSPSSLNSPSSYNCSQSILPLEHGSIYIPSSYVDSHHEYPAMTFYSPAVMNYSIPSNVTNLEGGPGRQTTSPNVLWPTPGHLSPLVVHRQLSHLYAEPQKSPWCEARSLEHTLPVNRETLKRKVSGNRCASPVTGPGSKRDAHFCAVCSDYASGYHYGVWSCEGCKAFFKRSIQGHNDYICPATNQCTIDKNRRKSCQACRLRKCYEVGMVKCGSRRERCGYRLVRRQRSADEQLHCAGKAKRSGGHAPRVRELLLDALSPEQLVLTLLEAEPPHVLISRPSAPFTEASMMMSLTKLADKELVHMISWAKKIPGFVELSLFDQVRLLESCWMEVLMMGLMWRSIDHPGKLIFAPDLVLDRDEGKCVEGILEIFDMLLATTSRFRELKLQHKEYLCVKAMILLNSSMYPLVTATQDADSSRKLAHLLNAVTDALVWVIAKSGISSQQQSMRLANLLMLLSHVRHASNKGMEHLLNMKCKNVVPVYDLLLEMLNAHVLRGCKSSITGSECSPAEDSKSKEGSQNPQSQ
# Test: OT_ER_ERaERb_1440: Odyssey Thera (OT) 24-hour HEK293T Protein-Complementation Assay for Estrogen Receptor-alpha/-beta Homodimer (AID 2283356);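 further: heteromer of ER alpha and ER beta binding domains; hits raise reporter fluorescence and both agonists and antagonists give an increase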
# Summary of the method: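 HEK293T stably expressing a PCA of ER alpha LBD (aa 310-547) and ER beta LBD (aa 263-489). After 24 h compound exposure, mean fluorescence intensity in nucleus (agonists) or nucleus and cytoplasm (antagonists) measured by laser scanning cytometry versus vehicle.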
SMILES,AC50,outcome
Oc1ccc(-c2ccccc2)c(Cl)c1,15.9 µM (active),–
CC(=O)OC1CCCCC1C(C)(C)C (stereo not given),–,inactive
CC(CCC(=O)O)(c1ccc(O)cc1)c1ccc(O)cc1,60.1 µM (active),–
O=C(OCc1ccccc1)c1ccc(O)cc1,33.6 µM (active),–
Cc1ccc([N+](=O)[O-])cc1N,–,inactive
CCCCNS(=O)(=O)c1ccccc1,–,inactive
CCCCC(=O)O,–,inactive
CCCCC(C=O)CC (stereo not given),–,inactive
C=C1C[C@H]2[C@@H]3C=C(C)C4=CC(=O)CC[C@]4(C)[C@H]3CC[C@]2(C)[C@@]1(OC(C)=O)C(C)=O,16.9 µM (active),–
CC(=O)OC(C)c1ccccc1 (stereo not given),–,inactive
CCCCNC(=S)NCCCC,–,inactive
CCN1CN(CC)CN(CC)C1,–,inactive
CCCCC(CC)COS(=O)(=O)O (stereo not given),–,inactive
CC1=CCC2CC1C2(C)C (stereo not given),–,inactive
CCOC(=O)c1ccc(C)cc1,–,inactive
CCCCCCCCCC[N+](C)(CCCCCCCCCC)CCC[Si](OC)(OC)OC,11.8 µM (active),–
Nc1ccc(C(=O)O)cc1,–,inactive
C1CNCCN1,–,inactive
CCOC(=O)c1ccccc1C,–,inactive

# Biological target: Estrogen receptor beta (Homo sapiens) (UniProt Q92731)
# Sequence (Q92731 whole entry, looked up): as the sequence (Q92731 whole entry, looked up, the tested form may be a part) above
# Test: OT_ER_ERbERb_0480: Odyssey Thera (OT) 8-hour HEK293T Protein-Complementation Assay for Estrogen Receptor-beta/-beta Homodimer (AID 2283357);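 further: active means signal gain over DMSO baseline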
# Summary of the method: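 Fluorescence intensity, nuclear for agonists and nuclear plus cytoplasmic for antagonists, was quantified by laser scanning cytometry versus vehicle after 8 h treatment. The cells were HEK293T stably carrying ER beta LBD fragment-complementation partners.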
SMILES,outcome,AC50
Oc1ccc(-c2ccccc2)c(Cl)c1,inactive,–
CC(=O)OC1CCCCC1C(C)(C)C (stereo not given),inactive,–
CC(CCC(=O)O)(c1ccc(O)cc1)c1ccc(O)cc1,–,31.8 µM (active)
O=C(OCc1ccccc1)c1ccc(O)cc1,–,3.98 µM (active)
CCCCNS(=O)(=O)c1ccccc1,inactive,–
CCCCC(C=O)CC (stereo not given),inactive,–
C=C1C[C@H]2[C@@H]3C=C(C)C4=CC(=O)CC[C@]4(C)[C@H]3CC[C@]2(C)[C@@]1(OC(C)=O)C(C)=O,inactive,–
CC(=O)OC(C)c1ccccc1 (stereo not given),inactive,–
CCCCNC(=S)NCCCC,inactive,–
CCN1CN(CC)CN(CC)C1,inactive,–
CC1=CCC2CC1C2(C)C (stereo not given),inactive,–
Nc1ccc(C(=O)O)cc1,inactive,–
C1CNCCN1,inactive,–
CCOC(=O)c1ccccc1C,inactive,–

# Biological target: Retinoic acid receptor alpha (Homo sapiens) (UniProt P10276)
# Sequence (P10276 whole entry, looked up): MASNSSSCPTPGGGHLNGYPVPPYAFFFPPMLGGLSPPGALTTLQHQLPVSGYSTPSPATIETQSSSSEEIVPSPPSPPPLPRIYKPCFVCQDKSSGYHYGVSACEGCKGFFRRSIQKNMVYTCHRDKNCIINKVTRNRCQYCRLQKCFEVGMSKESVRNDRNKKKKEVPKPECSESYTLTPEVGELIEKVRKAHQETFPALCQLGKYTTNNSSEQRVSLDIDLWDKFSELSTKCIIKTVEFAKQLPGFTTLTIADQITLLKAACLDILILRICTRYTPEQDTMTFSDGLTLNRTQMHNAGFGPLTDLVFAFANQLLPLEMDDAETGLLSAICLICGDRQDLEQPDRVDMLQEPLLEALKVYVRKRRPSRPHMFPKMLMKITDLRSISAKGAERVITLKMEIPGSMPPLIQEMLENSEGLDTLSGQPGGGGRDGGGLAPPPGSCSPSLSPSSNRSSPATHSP
# Test: NVS_NR_hRAR_Antagonist: NovaScreen (NVS) Nuclear Receptor Binding Assay for human Retinoic Acid Alpha Receptor Antagonism (RAR) (AID 2283358)
# Summary of the method: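 Cell-free TR-FRET binding assay with extracted human RARalpha in antagonist mode, read 2 h after dosing. Loss of signal was fitted relative to DMSO; the primary screen used 25 uM in duplicate, with concentration series on follow-up.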
row,SMILES,outcome
1,CCCCC/C=C\C/C=C\CCCCCCCC(=O)O,inactive
2,CCCCCCCCCC[N+](C)(CCCCCCCCCC)CCC[Si](OC)(OC)OC,inactive
3,Nc1ccc(C(=O)O)cc1,inactive
